Results on six compounds are retold here after the supplement of paper PMC7411054.

Holding throughout (details): treatment time: 24 h
In assay [1] the test system is HepG2-GM130-SQSTM1. Kind of assay: lowest phenotypically active concentration; higher = less potent. The essentials:
(§1)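 After 24 h at 0.3, 1, 3 or 9 µM, with four wells per treatment, fifteen gene-edited A549, HepG2 and WPMY1 reporter lines carrying BFP, GFP and RFP/FusionRed were imaged live. Each well's live-cell features were expressed relative to solvent control wells. Deviation required ≥3 of 4 wells past the 95th percentile of control Euclidean distances, and reproducibility a median replicate Pearson correlation over the 95th percentile of non-replicates. Phenotypic activity rested on both.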

For another assay, the system named is A549-ACTB-RAB5A. Kind of assay: phenotypically active (imaging signature differs from DMSO and reproducible) at any of 0.3-9 uM (binary (1 = active, 0 = inactive)); higher = active. The essentials:
as §1

In a further assay the test system is A549-CANX-COX4. The description is as above. The essentials: as §1
The subject of assay [2] is A549-GM130-SQSTM1. The description is as above. The essentials: as §1
In the next assay the test system is A549-TP53BP1-CLTA. The description is as above. The essentials: as §1
In another assay the test system is A549-TUBA1B-RELA. The assay is described as above. In a few lines:
as §1

For assay [3], the system named is HepG2-ACTB-RAB5A. The assay is described as above. The essentials:
as §1

Another assay concerns HepG2-CANX-COX4. The assay is described as above. In a few lines: as §1
Assay [4] concerns HepG2-GM130-SQSTM1. The assay is described as above. In a few lines: as §1
The subject of the next assay is HepG2-TP53BP1-CLTA. The assay is described as above. The essentials: as §1
A further assay relates to HepG2-TUBA1B-RELA. The description is as above. In a few lines:
as §1

A further assay deals with WPMY1-ACTB-RAB5A. The assay is described as above. In a few lines: as §1
Another assay concerns WPMY1-CANX-COX4. Described as above. The essentials: as §1
The subject of assay [5] is WPMY1-GM130-SQSTM1. The assay is described as above. The essentials:
as §1

The next assay concerns WPMY1-TP53BP1-CLTA. The description is as above. In a few lines:
as §1

The subject of a further assay is WPMY1-TUBA1B-RELA. The assay is described as above. The essentials: as §1
In assay [6] the test system is A549-GM130-SQSTM1. Kind of assay: lowest phenotypically active concentration; higher = less potent. In a few lines: as §1
Assay [7] concerns HepG2-ACTB-RAB5A. The assay is described as above. In a few lines: as §1
Assay [8] deals with WPMY1-GM130-SQSTM1. The description is as above. The essentials:
as §1

With `NC(=O)c1ccc(I)c([N+](=O)[O-])c1`, in the assay on HepG2-GM130-SQSTM1 [1], the “lowest phenotypically active concentration” value stood at 9 µM. In addition, the phenotypically active with A549-ACTB-RAB5A, in the assay with A549-CANX-COX4, with A549-GM130-SQSTM1 [2], with A549-TP53BP1-CLTA, in the assay on A549-TUBA1B-RELA and in the assay on HepG2-ACTB-RAB5A [3] was 0 (inactive) throughout. Besides, the phenotypically active is 0 (inactive) in the assay with HepG2-CANX-COX4; 1 (active) in the assay with HepG2-GM130-SQSTM1 [4]; 0 (inactive) in the assay with HepG2-TP53BP1-CLTA; 0 (inactive) with HepG2-TUBA1B-RELA; 0 (inactive) with WPMY1-ACTB-RAB5A; 0 (inactive) in the assay on WPMY1-CANX-COX4. For the same compound, the phenotypically active with WPMY1-GM130-SQSTM1 [5], in the assay with WPMY1-TP53BP1-CLTA and in the assay with WPMY1-TUBA1B-RELA was 0 (inactive) throughout.

Turning to `c1ccc(-c2n[nH]cc2-c2ccnc3ccccc23)nc1`, in the assay with HepG2-GM130-SQSTM1 [1], the “lowest phenotypically active concentration” value was found to be 9 µM. Moreover, the phenotypically active is 0 (inactive) in the assay on A549-ACTB-RAB5A; 0 (inactive) in the assay on A549-CANX-COX4; 0 (inactive) in the assay on A549-GM130-SQSTM1 [2]; 0 (inactive) in the assay with A549-TP53BP1-CLTA; 1 (active) with A549-TUBA1B-RELA; 0 (inactive) in the assay on HepG2-ACTB-RAB5A [3]. Further, the phenotypically active in the assay on HepG2-CANX-COX4 is 1 (active); in the assay with HepG2-GM130-SQSTM1 [4] it was 1 (active); in the assay with HepG2-TP53BP1-CLTA, 1 (active); in the assay with HepG2-TUBA1B-RELA it was 0 (inactive); in the assay on WPMY1-ACTB-RAB5A it was 1 (active); in the assay on WPMY1-CANX-COX4, 1 (active). In addition, the phenotypically active in the assay on WPMY1-GM130-SQSTM1 [5], in the assay on WPMY1-TP53BP1-CLTA and in the assay on WPMY1-TUBA1B-RELA was 0 (inactive) in each case.

Turning to `CO[C@H]1C=CO[C@@]2(C)Oc3c(C)c(O)c4c(O)c(c(/C=N/N5CCN(C)CC5)c(O)c4c3C2=O)NC(=O)C(C)=CC=C[C@H](C)[C@H](O)[C@@H](C)[C@@H](O)[C@@H](C)[C@H](OC(C)=O)[C@@H]1C` [Rifampicin], in the assay with A549-GM130-SQSTM1 [6], the “lowest phenotypically active concentration” value amounted to 9 µM. Moreover, the phenotypically active in the assay on A549-ACTB-RAB5A is 0 (inactive); in the assay with A549-CANX-COX4, 0 (inactive); in the assay with A549-GM130-SQSTM1 [2] it was 1 (active); with A549-TP53BP1-CLTA, 0 (inactive); in the assay with A549-TUBA1B-RELA it was 0 (inactive); in the assay with HepG2-ACTB-RAB5A [3], 0 (inactive). Further, the phenotypically active in the assay with HepG2-CANX-COX4 is 1 (active); with HepG2-GM130-SQSTM1 [4], 0 (inactive); in the assay on HepG2-TP53BP1-CLTA it was 0 (inactive); in the assay on HepG2-TUBA1B-RELA it was 0 (inactive); with WPMY1-ACTB-RAB5A, 0 (inactive); in the assay on WPMY1-CANX-COX4, 0 (inactive). The phenotypically active in the assay with WPMY1-GM130-SQSTM1 [5], with WPMY1-TP53BP1-CLTA and in the assay with WPMY1-TUBA1B-RELA was 0 (inactive) in each case.

As to `Clc1ccc(C(c2ccc(Cl)cc2)[n+]2ccn(CC(OCc3ccc(Cl)cc3Cl)c3ccc(Cl)cc3Cl)c2)cc1` (centres undefined) [Calmidazolium chloride], the “lowest phenotypically active concentration” value with HepG2-ACTB-RAB5A [7] and in the assay with WPMY1-GM130-SQSTM1 [8] was 3 µM throughout. Also, the phenotypically active in the assay with A549-ACTB-RAB5A was 0 (inactive); in the assay on A549-CANX-COX4, 0 (inactive); with A549-GM130-SQSTM1 [2] it was 0 (inactive); with A549-TP53BP1-CLTA, 0 (inactive); in the assay with A549-TUBA1B-RELA, 0 (inactive); in the assay with HepG2-ACTB-RAB5A [3], 1 (active). Also, the phenotypically active in the assay with HepG2-CANX-COX4 was 0 (inactive); in the assay with HepG2-GM130-SQSTM1 [4], 0 (inactive); with HepG2-TP53BP1-CLTA, 0 (inactive); with HepG2-TUBA1B-RELA, 1 (active); in the assay on WPMY1-ACTB-RAB5A, 0 (inactive); in the assay with WPMY1-CANX-COX4 it was 1 (active). In addition, the phenotypically active with WPMY1-GM130-SQSTM1 [5] was 1 (active); in the assay with WPMY1-TP53BP1-CLTA it was 0 (inactive); in the assay with WPMY1-TUBA1B-RELA, 1 (active).

For `S=c1[nH]cnc2nc[nH]c12` [mercaptopurine], the “lowest phenotypically active concentration” value in the assay on HepG2-ACTB-RAB5A [7] and in the assay with WPMY1-GM130-SQSTM1 [8] was 9 µM throughout. In addition, the phenotypically active is 0 (inactive) in the assay with A549-ACTB-RAB5A; 0 (inactive) with A549-CANX-COX4; 0 (inactive) in the assay on A549-GM130-SQSTM1 [2]; 0 (inactive) in the assay on A549-TP53BP1-CLTA; 0 (inactive) with A549-TUBA1B-RELA; 1 (active) in the assay with HepG2-ACTB-RAB5A [3]. Further, the phenotypically active with HepG2-CANX-COX4 was 1 (active); in the assay on HepG2-GM130-SQSTM1 [4] it was 0 (inactive); in the assay on HepG2-TP53BP1-CLTA, 0 (inactive); in the assay on HepG2-TUBA1B-RELA, 1 (active); in the assay on WPMY1-ACTB-RAB5A, 0 (inactive); in the assay with WPMY1-CANX-COX4, 1 (active). The phenotypically active is 1 (active) with WPMY1-GM130-SQSTM1 [5], 0 (inactive) in the assay with WPMY1-TP53BP1-CLTA and 1 (active) in the assay on WPMY1-TUBA1B-RELA.

Take `COc1ccc(CC2c3cc(OC)c(OC)cc3CC[N+]2(C)CCC(=O)OCCCCCOC(=O)CC[N+]2(C)CCc3cc(OC)c(OC)cc3C2Cc2ccc(OC)c(OC)c2)cc1OC` (centres undefined) [Atracurium besilate]: the “lowest phenotypically active concentration” value came out at 3 µM in the assay on HepG2-GM130-SQSTM1 [1] and 9 µM in the assay on WPMY1-GM130-SQSTM1 [8]. Also, the phenotypically active in the assay with A549-ACTB-RAB5A, in the assay with A549-CANX-COX4, with A549-GM130-SQSTM1 [2], with A549-TP53BP1-CLTA, with A549-TUBA1B-RELA and in the assay with HepG2-ACTB-RAB5A [3] was 0 (inactive) throughout. Also, the phenotypically active in the assay with HepG2-CANX-COX4 is 1 (active); with HepG2-GM130-SQSTM1 [4], 1 (active); in the assay with HepG2-TP53BP1-CLTA, 0 (inactive); in the assay on HepG2-TUBA1B-RELA it was 0 (inactive); in the assay with WPMY1-ACTB-RAB5A it was 1 (active); in the assay on WPMY1-CANX-COX4, 0 (inactive). The phenotypically active in the assay with WPMY1-GM130-SQSTM1 [5] was 1 (active); in the assay with WPMY1-TP53BP1-CLTA, 0 (inactive); in the assay on WPMY1-TUBA1B-RELA, 0 (inactive).
